Here are results for 54 sequences from paper PMC7819943, “Rice protein-binding microarrays: a tool to detect cis-acting elements near promoter regions in rice”.

Over roughly 39,000 sequences, “fluorescence intensity (a.u.)” has its median near 4,300; the highest 2% begin near 39,000. What follows is part of a selection rich in the highest values, with near analogues and random picks from the rest.

In the experiment the target is T1, OsSMF1 (Oryza sativa, UniProt Q6ZLB0 1-436).
T1 sequence: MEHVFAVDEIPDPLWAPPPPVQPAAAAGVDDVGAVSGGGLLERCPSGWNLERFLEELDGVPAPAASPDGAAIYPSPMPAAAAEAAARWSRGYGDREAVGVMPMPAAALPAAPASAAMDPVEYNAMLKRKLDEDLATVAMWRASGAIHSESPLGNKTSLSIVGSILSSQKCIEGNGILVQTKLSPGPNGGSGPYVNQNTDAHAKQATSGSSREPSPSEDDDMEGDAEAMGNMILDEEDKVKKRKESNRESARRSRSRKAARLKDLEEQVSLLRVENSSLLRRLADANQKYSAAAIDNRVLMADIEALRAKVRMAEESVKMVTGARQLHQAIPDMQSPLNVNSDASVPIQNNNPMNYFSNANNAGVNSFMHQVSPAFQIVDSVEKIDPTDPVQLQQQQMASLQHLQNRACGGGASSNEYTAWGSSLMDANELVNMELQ
The experiment can be described thus: protein-binding microarray (RPBM); PBS, 2% BSA, 51.3 ng/ul salmon testes DNA, 50 uM zinc acetate, 200 nM TF, 25 C, 1 h; high values mean tight binding. Conditions: protein: recombinant; tags: N-terminal polyhistidine and DsRed monomer fusion (pET32a); chain copies: 2; label: CyDye5-dUTP incorporated in the synthesized complementary strand; 3' TTTTT single-stranded linker to array surface; dsDNA, one strand shown. Put shortly:
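Polyhistidine-tagged DsRed fusions of transcription factors, joined at the N-terminus, were expressed in E. coli BL21-CodonPlus and isolated on Ni–NTA. They were incubated at 200 nM for 1 h at 25 °C on a custom Agilent array, double-stranded and BSA-blocked, in PBS with 2% BSA, salmon testes DNA and 50 µM zinc acetate. The binding signal is per-feature fluorescence intensity (arbitrary units) read on an Axon 4000B scanner after washing.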
On to “GGGCTCATCTTCACCGTTGTCATTCAGTTATTCACATAAGCGGAGTCACCTAGTGCAG”, for which the binding signal is 3360 fluorescence intensity (a.u.).
For “GGCGGCGCCGACGACTCCGCGCCGCTCGGCCTCATCGTCGCGGAGTCACCTAGTGCAG”, the binding signal is 3190 fluorescence intensity (a.u.).
For “GCGCCCTCCTCCTGCCACGTCGGTTCGCGTGCGCCACGGTCGGAGTCACCTAGTGCAG” the value was 19500 fluorescence intensity (a.u.); for “CATATGCCATCTAATCATCCTTGTCTGATGTCATTTATTCCGGAGTCACCTAGTGCAG”, 5870 fluorescence intensity (a.u.); for “TGCTTCGCCAGTGAATCGCGTGGATATAAATGGGCCTCTCCGGAGTCACCTAGTGCAG”, 3440 fluorescence intensity (a.u.).
For “CGCACTTCCGTCGCCTCCCCGCATCGCGTCGTACAACGGGCGGAGTCACCTAGTGCAG” the value was 18300 fluorescence intensity (a.u.); for “GGTGTGTGTATGTGTTTATATGGTGAGTGTACACACGTTGCGGAGTCACCTAGTGCAG”, 3150 fluorescence intensity (a.u.).
Turning to “GGCCCCGTCGACGCTGTGCACCAAACACAATAAAGACATGCGGAGTCACCTAGTGCAG”, the binding signal was 3430 fluorescence intensity (a.u.).
In the case of “GTCTGGATCAGAGCTGTCCACATTGGTTGTATTCCTCTTTCGGAGTCACCTAGTGCAG”, the binding signal is 3620 fluorescence intensity (a.u.).
The same measure for “GTGATCTTTCCACATACAGAGAGAGAGAGAGCTTGGGATTCGGAGTCACCTAGTGCAG”: 40900 fluorescence intensity (a.u.); for “ATTCCATATTTCCATTCCACACGTCTTGAGAGCTAATCTTCGGAGTCACCTAGTGCAG”: 3400 fluorescence intensity (a.u.); for “CCTCCTGCTCAGAGGCAGTTCGGTGACGAGCGGGTTGGAGCGGAGTCACCTAGTGCAG”: 24400 fluorescence intensity (a.u.).
For “GGGGATGGGGATTCGATGTGTCTATGCGTGGGCCCTGGTTCGGAGTCACCTAGTGCAG” the value was 3860 fluorescence intensity (a.u.).
For the sequence “TCTCTCTCACTCTTCTCTTGCAGGCCTGCGTGGCATACTACGGAGTCACCTAGTGCAG”, the binding signal is 7430 fluorescence intensity (a.u.).
The same measure for “AATGTGACCACGTCATCCCCTTCTTTCCCTTTCCCCTCTTCGGAGTCACCTAGTGCAG”: 33300 fluorescence intensity (a.u.); for “TTTGCCATTAGCGTACTCACCTAATCTAATCATCGGATTACGGAGTCACCTAGTGCAG”: 48900 fluorescence intensity (a.u.); for “CAGTTCCCAGCTGGACCTCCGACCTCCTACCTCCTCACCTCGGAGTCACCTAGTGCAG”: 3340 fluorescence intensity (a.u.).
The same measure for “GTTCAGCTATCAAAGTCCCTGAATAGTTTAGATTTACATTCGGAGTCACCTAGTGCAG”: 14100 fluorescence intensity (a.u.); for “CACCAGGCACCGACTGCCGTAGTGTCACCGGCCACAGTGCCGGAGTCACCTAGTGCAG”: 3220 fluorescence intensity (a.u.); for “TAGGCCCACACCTAGTCAGCTCAATCGAAATACAACCCACCGGAGTCACCTAGTGCAG”: 3450 fluorescence intensity (a.u.).
With “AGAGCTGAGCCTTATGTGTGGTCTGTCTGTGCCTAGTCGACGGAGTCACCTAGTGCAG”, the binding signal was 48400 fluorescence intensity (a.u.).
For “AGTGCCACTTAAGCGCCACATCAACGCCACATGGAAAGAACGGAGTCACCTAGTGCAG” the value was 4210 fluorescence intensity (a.u.); for “ATTCAGTGCAGCAGCTGCAGGCCAAGCAGGCAGCACAGCACGGAGTCACCTAGTGCAG”, 3610 fluorescence intensity (a.u.); for “CAAACTGCAACTCCAATATCACATTTTCTTTCTCTTTTCCCGGAGTCACCTAGTGCAG”, 19700 fluorescence intensity (a.u.).
The same measure for “GACTTGCGGCCACGGAGTCAGGGCCGTGCACGTGGAGGTACGGAGTCACCTAGTGCAG”: 4910 fluorescence intensity (a.u.).
On to “CCCCTCCCCATCGTCAGCATCTTTCTTTCTCTTCCCATCCCGGAGTCACCTAGTGCAG”, for which the binding signal is 6610 fluorescence intensity (a.u.).
The same measure for “CTTCTAGCTGACACCTGTGCGCCGCCGCCTAATTTCAACTCGGAGTCACCTAGTGCAG”: 3930 fluorescence intensity (a.u.); for “GCTGGCCCATCTCCTTGCCCACCCATGGGCCTGAAAGCCGCGGAGTCACCTAGTGCAG”: 49900 fluorescence intensity (a.u.); for “CTGCACCTGCTTGATCTCTTCTATGTCACTGTTCCTCTGACGGAGTCACCTAGTGCAG”: 3220 fluorescence intensity (a.u.).
For “CTGCTTGAATCCTTCTCGCTGAGCTGGCCTGCAGCCTTTTCGGAGTCACCTAGTGCAG” the value was 7190 fluorescence intensity (a.u.); for “AACGACGGCGAATTCTACCTCCCCGGGTATCTGGACCTCGCGGAGTCACCTAGTGCAG”, 42900 fluorescence intensity (a.u.).
The same measure for “TTCAGATGTACAATTTTGCTGGATTACTAGTAGTTTTCTTCGGAGTCACCTAGTGCAG”: 17600 fluorescence intensity (a.u.).
Regarding “GGGAAACGAGTCAAGCTGACGTGTGCAAGAATCTCCTACACGGAGTCACCTAGTGCAG”, the binding signal was 13500 fluorescence intensity (a.u.).
The same measure for “TTTTCTATCACATCGTTTTAATTTCAATCAAACTTCCAATCGGAGTCACCTAGTGCAG”: 45300 fluorescence intensity (a.u.); for “CGGCCGTGTTAAGCCTCTTCCAAAGTCAGCTGAGTTGTGCCGGAGTCACCTAGTGCAG”: 5460 fluorescence intensity (a.u.); for “CTGGAGCGGGCGGCCACGGTCACGCCACGTCAGCTTCCATCGGAGTCACCTAGTGCAG”: 42100 fluorescence intensity (a.u.).
For “TGAGGGCCGCCACGTCCTCATGGCCTCCGCCCCATCGGAGCGGAGTCACCTAGTGCAG” the value was 7660 fluorescence intensity (a.u.); for “TCAGCGGCAGCCCACCCGACTGGGCCGGTCATCGGCGCCACGGAGTCACCTAGTGCAG”, 3470 fluorescence intensity (a.u.); for “TTTTATCACATCGTTTTAATTTCAACCAAACTTTCAATTTCGGAGTCACCTAGTGCAG”, 32600 fluorescence intensity (a.u.).
The same measure for “TACTAATTTAATCCCCTTTGATCTGCTGACTGGTTTACTACGGAGTCACCTAGTGCAG”: 5140 fluorescence intensity (a.u.); for “TTGTTAACTGCTGATGTGTGACCTGACTGTTAAAAGCTGCCGGAGTCACCTAGTGCAG”: 9170 fluorescence intensity (a.u.).
Consider “TGTCATAAATTGTACCGACATGATACACATGTCCGATACTCGGAGTCACCTAGTGCAG”, for which the binding signal was 39400 fluorescence intensity (a.u.).
As for “GGTCGACCCACCGTCTGCCACGTCAGCTTGCTGCCCACCACGGAGTCACCTAGTGCAG”, the binding signal was 48400 fluorescence intensity (a.u.).
For “TCCCGAAACCCGACACGCGGCACCGATCGATCGATCGATCCGGAGTCACCTAGTGCAG” the value was 3240 fluorescence intensity (a.u.); for “CGTGACGCGCAGCTCCCTGCAGCCGACCTGGCCACCCACACGGAGTCACCTAGTGCAG”, 3500 fluorescence intensity (a.u.); for “GTGAGAACTGAGAGGAGCGTCGGAAGAAGACCGGAAGAAGCGGAGTCACCTAGTGCAG”, 4580 fluorescence intensity (a.u.).
With “GATATATCCACATCAGCGTGCATACAAGTGTGTCAAAGCTCGGAGTCACCTAGTGCAG”, the binding signal is 8160 fluorescence intensity (a.u.).
Consider “GAGGGTTTTAATTACTCACTGACATGTAGGGTCACGGGGTCGGAGTCACCTAGTGCAG”, for which the binding signal was 4390 fluorescence intensity (a.u.).
“GCAATGCATTTCAAATTCAGGACCCCATAGAGAAATCAACCGGAGTCACCTAGTGCAG”: the binding signal was 29200 fluorescence intensity (a.u.).
For the sequence “AGCGGCGTCGTCTCGGCGGTGGCCGGTGCCACGGCGGCGGCGGAGTCACCTAGTGCAG”, the binding signal was 6200 fluorescence intensity (a.u.).
For “GCAGACGGCGCGGTCGACCCACCGTCTGCCACGTCAGCTTCGGAGTCACCTAGTGCAG” the value was 37200 fluorescence intensity (a.u.).
For “GAAAGGAAGAGGTGGAGGAAGTGAGACCCACTGACTTGTGCGGAGTCACCTAGTGCAG” the value was 24500 fluorescence intensity (a.u.).
The same measure for “ATGCAAAAGATATATAGGCTTGTTTTACTGAAGGTGGCTTCGGAGTCACCTAGTGCAG”: 39100 fluorescence intensity (a.u.); for “ATCGAATGATCTAACGGCTCACACACTCCCACGCACTTTGCGGAGTCACCTAGTGCAG”: 3290 fluorescence intensity (a.u.).
